Results from PubChem BioAssay (Tox21).
Activity calls are given as the source filed them. Entries that show only a call come without a potency. Unless noted, calls follow the shape of the dose curve; as a rule, active = well fitted curve in the direction sought with a large enough effect in the repeat runs; inconclusive = weak or mixed curves; inactive = no such curve, though single readings can be large; an effect the other way counts as inactive or inconclusive.

Experiments:
[1] = qHTS assay for small molecule disruptors of the mitochondrial membrane potential (AID 720635); also: potency is read from the fitted curve at half-maximal effect
Outline: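 HepG2 cells (2,000/well) attached overnight at 37C, then took compound for 1 hr at 37C, 5% CO2. Mito-MPS dye was added for 30 min; fluorescence was read at 490/535 nm (monomers) and 540/590 nm (aggregates).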

[2] = qHTS assay to test for compound auto fluorescence at 535 nm (green) in HepG2 cells (AID 720675)
[3] = qHTS assay to test for compound auto fluorescence at 590 nm (red) in HepG2 cell free culture (AID 720684)
Outline: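 Readout: intrinsic compound fluorescence at 590 nm emission after 540 nm excitation, scaled to Rose Bengal sodium. Matrix was cell-free MEM with 10% FBS; DMSO vehicle wells served as control.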

[4] = biological target: Glucocorticoid receptor (Homo sapiens) (UniProt P04150); experiment: qHTS assay to identify small molecule agonists of the glucocorticoid receptor (GR) signaling pathway (AID 720691; active = well fitted activation curve with a large enough effect in the signal ratio in the repeat runs, not every such curve was filed as active; inconclusive = weak or mixed curves, or effect the other way; inactive = no such curve, though single readings can be large or run the other way; the % refers to the signal ratio)
Chain of Glucocorticoid receptor (Homo sapiens) (P04150 whole entry, looked up): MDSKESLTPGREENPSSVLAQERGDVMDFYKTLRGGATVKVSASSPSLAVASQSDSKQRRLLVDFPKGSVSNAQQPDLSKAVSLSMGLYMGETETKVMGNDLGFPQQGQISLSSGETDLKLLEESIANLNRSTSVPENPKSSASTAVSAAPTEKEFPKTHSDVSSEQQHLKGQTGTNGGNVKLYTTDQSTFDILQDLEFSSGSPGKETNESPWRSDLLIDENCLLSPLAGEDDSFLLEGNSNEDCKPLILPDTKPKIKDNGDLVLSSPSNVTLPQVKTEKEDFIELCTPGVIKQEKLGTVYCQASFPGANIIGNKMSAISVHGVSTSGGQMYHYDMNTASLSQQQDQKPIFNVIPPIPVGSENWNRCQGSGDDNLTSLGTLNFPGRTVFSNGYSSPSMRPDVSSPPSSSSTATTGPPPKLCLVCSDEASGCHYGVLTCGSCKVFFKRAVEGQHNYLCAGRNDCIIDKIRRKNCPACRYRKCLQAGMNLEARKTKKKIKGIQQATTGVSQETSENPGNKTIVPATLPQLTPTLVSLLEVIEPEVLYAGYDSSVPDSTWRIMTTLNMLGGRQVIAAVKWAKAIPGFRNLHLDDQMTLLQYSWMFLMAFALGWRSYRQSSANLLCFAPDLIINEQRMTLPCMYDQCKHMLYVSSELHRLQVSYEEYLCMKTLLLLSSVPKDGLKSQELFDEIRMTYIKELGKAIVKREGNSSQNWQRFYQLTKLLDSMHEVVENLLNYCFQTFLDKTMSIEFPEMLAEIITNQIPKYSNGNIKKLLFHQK
Outline: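 A HeLa cervical cancer line expressing GR and a glucocorticoid response element-driven beta-lactamase gene is treated with compounds for 18 h; LiveBLAzer B/G FRET substrate is then applied and fluorescence read.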

[5] = qHTS assay for identifying genotoxic compounds that show differential cytotoxicity against isogenic chicken DT40 cell lines with known DNA damage response pathways - wild type cell line (AID 743012); also: nearly all actives have a fitted effect of over 60% in size; also: potency is read from the fitted curve at half-maximal effect
Outline: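 300 wt DT40 cells/well; cpd (DMSO) pintool-transferred after ~0.5 h at 37 C/5% CO2; 40 h incubation; CellTiter-Glo added, 30 min RT; luminescence read.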

[6] = qHTS assay to identify small molecule antagonists of the androgen receptor (AR) signaling pathway - cell viability counter screen (AID 743033; also: nearly all actives have a fitted effect of over 45% in size; also: potency is read from the fitted curve at half-maximal effect)
[7] = qHTS assay to identify small molecule antagonists of the thyroid receptor (TR) signaling pathway (AID 743065); also: nearly all actives have a fitted effect of over 55% in size; also: potency is read from the fitted curve at half-maximal effect
Outline: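 GH3.TRE-Luc rat pituitary cells carrying two TR response elements driving luciferase were plated for 4 h, given compound plus 1 nM T3 (final), and incubated 23.5 h at 37 C. ONE-Glo luminescence measured reporter inhibition; CellTiter-Fluor fluorescence tracked cytotoxicity.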

[8] = system: thyroid hormone receptor (rat, GH3 cells); experiment: qHTS assay to identify small molecule agonists of the thyroid receptor (TR) signaling pathway (AID 743066; calls by dose curve)
[9] = qHTS assay to identify small molecule antagonists of the estrogen receptor alpha (ER-alpha) signaling pathway using the BG1 cell line - cell viability counter screen (AID 743081);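 also: compound given together with 17beta-estradiol as the ER stimulus; series mostly up to about 70 µM; nearly all actives have a fitted effect of over 45% in size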
[10] = qHTS assay to test for compound auto fluorescence at 460 nm (blue) in HepG2 cells (AID 720687)
Outline: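 Cells (2,000/well in MEM with 10% FBS) attached overnight at 37 C, then were exposed to compound or DMSO for 1 hr at 37 C, 5% CO2. Fluorescence read at Ex/Em 405/460 nm, expressed as triamterene-equivalent signal.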

[11] = qHTS assay to identify small molecule antagonists of the androgen receptor (AR) signaling pathway using the MDA cell line - cell viability counter screen (AID 743041; also: nearly all actives have a fitted effect of over 45% in size; also: potency is read from the fitted curve at half-maximal effect)
Outline: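 qHTS viability read-out; MDA-kb2 AR-luc; R1881-stimulated; 16 h exposure at 37C, 0% CO2; CellTiter-Fluor, 30 min; fluorescence intensity.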

[12] = qHTS assay to identify small molecule antagonists of the thyroid receptor (TR) signaling pathway - cell viability counter screen (AID 743064); also: nearly all actives have a fitted effect of over 50% in size; also: potency is read from the fitted curve at half-maximal effect
Outline: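 GH3.TRE-Luc rat pituitary cells carrying a TRE-luciferase reporter were treated with compound plus 1 nM T3 (final) for 23.5 h at 37 °C. Viability was then read in the same wells by CellTiter-Fluor fluorescence after a further 30 min.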

[13] = biological target: Estrogen receptor (Homo sapiens) (UniProt P03372); experiment: qHTS assay to identify small molecule agonists of the estrogen receptor alpha (ER-alpha) signaling pathway (AID 743075; calls by dose curve;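 also: HEK293 GripTite cells with ER-alpha and UAS-driven beta-lactamase reporter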; also: potency is read from the fitted curve at half-maximal effect)
Chain of Estrogen receptor (Homo sapiens) (P03372 whole entry, looked up): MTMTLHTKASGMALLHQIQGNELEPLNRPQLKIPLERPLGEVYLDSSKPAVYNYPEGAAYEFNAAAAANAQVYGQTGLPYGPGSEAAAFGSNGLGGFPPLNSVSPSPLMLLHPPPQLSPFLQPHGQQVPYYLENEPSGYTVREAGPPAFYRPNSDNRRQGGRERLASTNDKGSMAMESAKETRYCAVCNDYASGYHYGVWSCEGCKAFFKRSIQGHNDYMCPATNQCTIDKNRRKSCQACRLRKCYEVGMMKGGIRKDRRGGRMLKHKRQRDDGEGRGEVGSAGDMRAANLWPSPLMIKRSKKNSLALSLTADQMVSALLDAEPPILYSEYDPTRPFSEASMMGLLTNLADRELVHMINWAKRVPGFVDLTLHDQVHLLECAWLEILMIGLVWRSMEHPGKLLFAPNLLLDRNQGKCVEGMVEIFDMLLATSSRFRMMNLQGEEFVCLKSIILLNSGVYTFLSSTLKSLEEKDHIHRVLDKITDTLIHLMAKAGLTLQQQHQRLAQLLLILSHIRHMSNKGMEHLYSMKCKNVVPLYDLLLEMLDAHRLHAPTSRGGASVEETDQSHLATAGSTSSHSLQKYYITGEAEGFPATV

[14] = biological target: Estrogen receptor (Homo sapiens) (UniProt P03372); experiment: qHTS assay to identify small molecule agonists of the estrogen receptor alpha (ER-alpha) signaling pathway using the BG1 cell line (AID 743079); also: nearly all actives have a fitted effect of over 20% in size; also: potency is read from the fitted curve at half-maximal effect
[15] = qHTS assay to identify small molecule antagonists of the estrogen receptor alpha (ER-alpha) signaling pathway using the BG1 cell line (AID 743080; calls by dose curve;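 also: BG1 cells stimulated with 17beta-estradiol alongside compound; series mostly up to about 70 µM; nearly all actives have a fitted effect of over 25% in size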)
Outline: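 Luminescence from a 4×ERE-luciferase reporter in BG1-Luc-4E2 cells served as read-out. Cells, pre-cultured 5 days in stripped-serum phenol-red-free medium, were exposed to compound with 17beta-estradiol co-stimulation for 21.5 h at 37 C.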

[16] = qHTS assay to test for compound auto fluorescence at 460 nm (blue) in HepG2 cell free culture (AID 720685)
Outline: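 Cell-free plates of MEM plus 10% FBS received 23 nL compound or DMSO vehicle; blue-channel (405/460 nm) intensity scored against triamterene as reference fluorophore.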

[17] = qHTS assay to test for compound auto fluorescence at 535 nm (green) in HepG2 cell free culture (AID 720686)
[18] = biological target: Acetylcholinesterase (Homo sapiens) (UniProt P22303); experiment: Acetylcholinesterase (AChE) small molecule antagonists: enzyme-based qHTS assay (AID 1347397; calls by dose curve; also: nearly all actives have a fitted effect of over 55% in size); details: Potency: AChE enzyme activity inhibition; outcome: AChE enzyme activity inhibition
Chain of Acetylcholinesterase (Homo sapiens) (P22303 whole entry, looked up): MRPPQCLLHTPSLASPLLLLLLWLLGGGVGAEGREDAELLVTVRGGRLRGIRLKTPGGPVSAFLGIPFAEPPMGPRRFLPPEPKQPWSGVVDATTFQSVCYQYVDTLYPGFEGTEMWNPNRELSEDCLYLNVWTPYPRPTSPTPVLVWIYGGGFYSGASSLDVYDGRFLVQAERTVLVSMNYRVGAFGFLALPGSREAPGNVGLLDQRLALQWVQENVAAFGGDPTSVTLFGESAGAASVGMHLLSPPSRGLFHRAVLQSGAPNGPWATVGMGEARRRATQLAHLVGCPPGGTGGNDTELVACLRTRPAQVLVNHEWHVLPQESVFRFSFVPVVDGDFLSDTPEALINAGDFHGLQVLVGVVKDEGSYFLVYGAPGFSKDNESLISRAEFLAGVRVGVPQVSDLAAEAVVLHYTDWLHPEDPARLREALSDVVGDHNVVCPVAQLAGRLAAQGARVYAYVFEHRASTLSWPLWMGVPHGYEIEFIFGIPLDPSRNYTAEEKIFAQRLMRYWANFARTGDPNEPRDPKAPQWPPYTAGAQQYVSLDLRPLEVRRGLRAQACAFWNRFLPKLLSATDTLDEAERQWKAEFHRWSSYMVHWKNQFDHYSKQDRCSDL
Outline: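 Tox21 library chemicals are tested in qHTS format against recombinant human AChE. The enzyme, dispensed at 50 mU/mL, sits with compound for 30 min at room temperature. A DTNB–acetylthiocholine cocktail follows, and colour is read after 10 min.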

[19] = biological target: Acetylcholinesterase (Homo sapiens) (UniProt P22303); experiment: Acetylcholinesterase (AChE) small molecule antagonists: fluorescence cell-based qHTS assay (AID 1347398; calls by dose curve; also: nearly all actives have a fitted effect of over 50% in size); details: Potency: AChE activity; outcome: AChE activity
Outline: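 Cellular AChE inhibition: SH-SY5Y cells treated with test chemical for 30 min at 37 C, then acetylthiocholine hydrolysis followed over 40 min at room temperature via thiocholine-reactive Thiolite Green fluorescence (490/520 nm).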

[20] = qHTS assay for small molecule agonists of the p53 signaling pathway (AID 651631; calls by dose curve; also: nearly all actives have a fitted effect of over 15% in size)
Outline: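 HCT-116 cells carrying a stable p53 response element–beta-lactamase reporter were plated, rested 5 h at 37 °C, then exposed to compound in DMSO for 16 h at 37 °C; reporter activity was read as FRET substrate fluorescence after 2 h at room temperature.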

CC(=O)O[C@H]1C[C@H](O[C@H]2[C@@H](O)C[C@H](O[C@H]3[C@@H](O)C[C@H](O[C@H]4CC[C@@]5(C)[C@H](CC[C@@H]6[C@@H]5C[C@@H](O)[C@]5(C)[C@@H](C7=CC(=O)OC7)CC[C@]65O)C4)O[C@@H]3C)O[C@@H]2C)O[C@H](C)[C@H]1O[C@@H]1O[C@H](CO)[C@@H](O)[C@H](O)[C@H]1O
Potency [1]: 0.75 µM (active) | Potency [2]: inactive | outcome [3]: inactive | Potency [4]: inactive | Potency [5]: 0.75 µM (active) | Potency [6]: 0.0756 µM (active) | Potency [7]: inactive | Potency [8]: inactive | Potency [9]: inactive

C[C@@H]1[C@H](O)[C@@H](C)/C=C/C=C/CC/C=C/C=C/C=C/C=C/[C@H](O[C@H]2O[C@@H](C)[C@H](O)[C@@H](N)[C@H]2O)CC2O[C@](O)(C[C@@H](O)[C@H](O)CC[C@@H](O)C[C@@H](O)C[C@@H](O)CC(=O)O[C@H]1C)C[C@H](O)[C@H]2C(=O)O
Potency [2]: inactive | outcome [3]: inactive | Potency [10]: inactive | Potency [5]: inactive | Potency [6]: inactive | Potency [11]: inactive | Potency [12]: inactive | Potency [7]: inactive | Potency [8]: inactive | Potency [13]: inactive | Potency [14]: inactive | Potency [15]: inactive

C[C@H]1[C@H]2Cc3ccc(O)cc3[C@]1(C)CCN2CCc1ccccc1
Potency [2]: inactive | outcome [3]: inactive | Potency [16]: inactive | Potency [17]: inactive | Potency [4]: inactive | Potency [6]: inactive | Potency [12]: 30.4 µM (active) | Potency [8]: inactive | Potency [13]: inactive | Potency [14]: inactive

COc1cc2c(cc1OC)[C@@H]1CC(=O)[C@@H](CC(C)C)CN1CC2
Potency [18]: inactive | Potency [19]: inactive

c1ccc(-c2ccccc2-c2ccccc2)cc1
Potency [18]: inactive | Potency [19]: inactive

CC1(C)C(C=C(Cl)Cl)C1C(=O)OCc1cccc(Oc2ccccc2)c1 (stereo unspecified)
Potency [20]: inactive | Potency [18]: inactive | Potency [19]: inactive

C[C@]12C[C@H]3S[C@H]3C[C@@H]1CC[C@@H]1[C@@H]2CC[C@]2(C)[C@@H](O)CC[C@@H]12
Potency [1]: 11.4 µM (active) | outcome [3]: inactive | Potency [16]: inactive | Potency [17]: inactive | Potency [4]: inactive | Potency [11]: inactive | Potency [12]: inactive | Potency [8]: inactive | Potency [13]: 0.256 µM [inconclusive] (active) | Potency [14]: 0.143 µM (active) | Potency [9]: inactive

CCN(CC)CCO[C@H]1CC[C@@]2(C)C(=CC[C@@H]3[C@@H]2CC[C@]2(C)C(=O)CC[C@@H]32)C1
Potency [1]: inactive | Potency [2]: inactive | outcome [3]: inactive | Potency [16]: inactive | Potency [17]: inactive | Potency [5]: 1.33 µM (active) | Potency [11]: inactive | Potency [8]: inactive | Potency [13]: inactive | Potency [14]: inactive | Potency [15]: inactive | Potency [9]: inactive

C[C@@H]1[C@H]2Cc3ccc(O)cc3[C@]1(C)CCN2C
Potency [1]: inactive | Potency [2]: inactive | Potency [16]: inactive | Potency [10]: inactive | Potency [4]: inactive | Potency [5]: 89.3 µM (active) | Potency [11]: inactive | Potency [7]: 50.2 µM (active) | Potency [8]: inactive | Potency [9]: inactive

O=c1c2ccccc2[se]n1-c1ccccc1
Potency [1]: 22.1 µM (active) | Potency [16]: inactive | Potency [17]: inactive | Potency [10]: inactive | Potency [4]: inactive | Potency [12]: 23.7 µM (active) | Potency [7]: 23.7 µM (active) | Potency [13]: inactive | Potency [9]: inactive

C[C@]12CC[C@H]3[C@@H](CCC4=CC(=O)CC[C@@]43C)[C@@H]1CC[C@H]2O
Potency [2]: inactive | outcome [3]: inactive | Potency [16]: inactive | Potency [17]: inactive | Potency [10]: inactive | Potency [5]: 23.7 µM (active) | Potency [6]: inactive | Potency [11]: inactive | Potency [8]: inactive | Potency [9]: inactive

O.O.O.O=C([O-])C(O)C(O)C(=O)[O-].O=C([O-])C(O)C(O)C(=O)[O-].[K+].[K+].[Sb].[Sb] (stereo unspecified)
Potency [2]: inactive | outcome [3]: inactive | Potency [11]: 18.8 µM (active) | Potency [12]: 29.8 µM (active) | Potency [13]: inactive | Potency [9]: inactive
